LEDGF integ inh = blocks HIV-1 LEDGF/p75-dependent DNA integration; TR-FRET IN-LEDGF/p75 DNA integration, Eu/Cy5; inhibition, % at 3.7 µM; actives 0.64% (n = 370,000); AID 743269;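 active = inhibition above the screen-wide mean plus 3 SD, cut at about 13% in these data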;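 also: signal is the Cy5 over europium emission ratio at 671 and 618 nm; 0% = plate median of compound wells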
PLCg1 inh = PLC-gamma1 (human) inhibition, primary screen; actives 0.84% (n = 370,000); inhibition, % at 12.2 µM; purified PLC-gamma1, fluorogenic substrate, fluorescence; in the data active = inhibition above about 9.5%
Target sequence (P19174 whole entry, looked up): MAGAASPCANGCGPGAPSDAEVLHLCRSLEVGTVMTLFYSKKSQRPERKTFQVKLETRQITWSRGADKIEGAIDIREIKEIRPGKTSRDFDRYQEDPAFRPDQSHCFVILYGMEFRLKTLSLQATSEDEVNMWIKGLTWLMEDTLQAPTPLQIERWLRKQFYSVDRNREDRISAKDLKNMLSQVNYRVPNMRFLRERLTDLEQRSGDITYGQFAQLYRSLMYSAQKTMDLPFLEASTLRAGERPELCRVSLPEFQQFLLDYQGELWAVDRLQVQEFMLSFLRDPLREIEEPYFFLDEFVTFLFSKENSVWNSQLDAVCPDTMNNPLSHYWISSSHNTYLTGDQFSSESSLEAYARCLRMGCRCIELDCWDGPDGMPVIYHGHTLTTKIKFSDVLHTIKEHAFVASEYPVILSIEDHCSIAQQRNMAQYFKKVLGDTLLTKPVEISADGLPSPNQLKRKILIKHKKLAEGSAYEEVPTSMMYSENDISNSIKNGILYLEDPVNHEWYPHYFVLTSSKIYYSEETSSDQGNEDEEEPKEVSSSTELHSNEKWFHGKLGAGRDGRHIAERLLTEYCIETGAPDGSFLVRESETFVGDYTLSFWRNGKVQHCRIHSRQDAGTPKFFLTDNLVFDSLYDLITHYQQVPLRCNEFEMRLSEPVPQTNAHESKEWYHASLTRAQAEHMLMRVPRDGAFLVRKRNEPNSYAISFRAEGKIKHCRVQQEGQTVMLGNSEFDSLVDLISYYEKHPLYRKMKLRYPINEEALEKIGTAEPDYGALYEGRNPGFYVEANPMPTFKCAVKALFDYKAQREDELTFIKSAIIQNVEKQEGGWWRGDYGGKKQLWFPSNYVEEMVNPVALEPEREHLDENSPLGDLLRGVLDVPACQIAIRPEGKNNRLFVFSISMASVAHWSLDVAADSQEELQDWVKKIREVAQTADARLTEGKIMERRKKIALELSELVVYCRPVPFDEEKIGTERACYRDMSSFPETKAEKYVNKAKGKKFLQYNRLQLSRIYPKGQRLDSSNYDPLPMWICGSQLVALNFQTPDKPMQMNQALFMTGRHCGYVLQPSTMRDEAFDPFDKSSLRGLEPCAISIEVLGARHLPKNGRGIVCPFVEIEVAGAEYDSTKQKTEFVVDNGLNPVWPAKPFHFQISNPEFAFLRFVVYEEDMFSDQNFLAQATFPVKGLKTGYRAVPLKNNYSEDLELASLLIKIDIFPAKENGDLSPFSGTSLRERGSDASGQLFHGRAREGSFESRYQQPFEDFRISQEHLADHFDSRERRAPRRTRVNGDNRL
PLCb3 inh = inhibitors of human phospholipase C beta3 | Purified PLC-beta3, fluorogenic substrate, fluorescence | Q01970 | inhibition, % at 12.2 µM | actives 0.18% (n = 370,000); in the data active = inhibition above about 11%;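 also: 0% = median of compound wells on plate and 100% = full blocker control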
MBD2 DNA inh = blocks human MBD2 binding to methylated DNA; Q9UBB5; TR-FRET, MBD2 binding to methylated oligonucleotide; inhibition, % at 4.4 µM; actives 0.31% (n = 370,000); AID 686964; in the data active = inhibition above about 13%
UHRF1 MBD2 ctr = UHRF1 methyl-DNA binding inhibition. UHRF1 binding to methylated oligo, TR-FRET. Q96T88. inhibition, % at 4.4 µM. actives 0.75% (n = 370,000);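 also: UHRF1 SRA domain binding a hemimethylated CpG hairpin DNA probe; 0% = median of test compound wells and 100% = reference inhibitor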
UHRF1 DNA bind = UHRF1 methyl-oligo binding inhibition as MBD2 counter-screen; shares compounds with MBD2 DNA inh; UHRF1 binding to methylated oligonucleotide, TR-FRET; inhibition, % at 4.4 µM; actives 25% (n = 1,000); AID 720530;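 also: UHRF1 SRA domain binding a labeled hemimethylated CpG hairpin DNA; 0% = vehicle only and 100% = reference inhibitor with vehicle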
MBD2 confirm = confirmation of human MBD2-DBD methylated oligonucleotide binding inhibitors; actives 26% (n = 1,000); inhibition, % at 4.4 µM; TR-FRET MBD2-DBD binding to methylated oligonucleotide; AID 720531; shares compounds with MBD2 DNA inh; in the data active = inhibition above about 14%
An asterisk follows results filed as active; i = inactive; . = no result given. Only some compounds are listed: those with a hit (about 2.3% of all), similar ones and a draw of the others. Rule as the data show it, unless noted: active = inhibition above about 21%; inactive = the rest.

SMILES	LEDGF integ inh	PLCg1 inh	PLCb3 inh	MBD2 DNA inh	UHRF1 MBD2 ctr	UHRF1 DNA bind	MBD2 confirm
COc1ccccc1NC1=NCC(=O)N1Cc1ccccc1	3.0	-1.8	2.1	-2.3	-1.0	.	.
CCOC(=O)C(Cc1ccc(NC(C)=O)cc1)N1C(=O)c2ccccc2C1=O (configuration not stated)	2.1	-1.0	-3.8	17.2*	20.1	1.9	-0.6
O=C(Nc1ccc(Cl)c(Cl)c1)c1cccc2c1-c1ccccc1C2=O	4.5	1.1	2.8	2.2	2.4	.	.
Cc1cc2c(NC(=O)Nc3ccccc3)cccc2nn1	-1.4	-4.7	-11.8	-5.8	-6.0	.	.
Cc1c(C)n(CCN(C)C)c2ccc(C(=O)OCCN(C)C)cc12	0.6	-0.8	-7.7	13.4*	15.4	23.5*	11.4
CC(=O)Nc1sc2c(c1-c1nc3ccccc3s1)CN(C(C)C)C2	0.4	i	i	14.1*	-4.6	11.1	28.5*
COc1cccc(OC[C@@H](O)CN2CCC(C(O)(c3ccccc3)c3ccccc3)CC2)c1	-1.5	1.1	5.1	-4.4	-0.9	.	.
CCOC(=O)C1=NN(C(C)=O)C2(CC(=O)N(c3cccc(C)c3)C2=O)C1 (configuration not stated)	-1.9	-2.5	2.9	18.9*	-0.2	7.4	4.5
CC(C)N1CCCCC(NC(=O)c2c(F)cccc2F)C1=O (configuration not stated)	3.3	1.6	3.8	-7.1	-2.5	.	.
COc1ccc2cc([C@H](C)C(=O)OCc3cn(CC(=O)c4ccc(O)cc4)nn3)ccc2c1	10.2	3.1	-2.5	15.1*	18.4	13.1	10.9
COC(=O)[C@]12C[C@H](CC(=O)N3CCOCC3)C(=O)N(Cc3ccco3)C1=C[C@H](COCc1ccccc1)O[C@@H]2C	2.1	-1.1	1.3	0.1	0.4	.	.
CCc1nnc(NC(=O)CN2CCN(Cc3ccccc3Cl)CC2)s1	5.0	-9.7	-17.1	16.9*	20.2	7.9	6.0
O=C(CCC(=O)c1cccs1)OCC(=O)c1ccccc1	-4.3	0.8	-2.3	48.4*	-0.4	4.5	1.3
COc1cc(S(=O)(=O)N2CCN(Cc3ccc4c(c3)OCO4)CC2)c(C)cc1C	-1.9	5.2	-0.2	0.6	-0.4	.	.
CC(=O)Nc1sc2c(c1-c1nc3ccccc3s1)CN(C(C)C)CC2	2.5	i	i	36.1*	2.9	24.1*	57.0*
COC(=O)c1ccc(C(=O)OC)c(NC(=S)N2CCCC(CO)C2)c1 (configuration not stated)	-0.1	-133.0	-198.2	24.2*	1.4	1.3	3.9
Cc1ccc(Cc2c(-c3ccc(Cl)cc3)nc3cc(C)c(Br)c(C)n23)cc1	3.5	-5.0	-9.1	3.1	17.1	.	.
Cc1ccc(OCC(C)CN2CCC(C(O)(c3ccccc3)c3ccccc3)CC2)cc1 (configuration not stated)	-2.4	3.8	-0.3	0.0	0.4	.	.
CS(=O)(=O)c1ccc(C2=C(c3ccccc3)C(=O)OC2)cc1	3.4	-2.6	2.6	33.4*	34.4*	45.6*	45.4*
COc1cc(N(C)C)ccc1C=c1c2ccccc2n2c1cc(-c1ccccc1)[n+]2C	-0.8	-13.5	-22.6	26.6*	43.2*	62.1*	57.6*
CCn1c(SCC(=O)c2ccc(O)c(O)c2)nnc1-c1ccc(C)cc1	6.2	3.3	3.5	15.1*	44.3*	13.8	5.3
CC(=O)Nc1sc2c(c1-c1nc3ccccc3s1)CCN(C)C2	2.1	i	i	28.4*	0.8	15.4	41.6*
COC(=O)C[C@@H]1CC[C@H]2[C@H](COc3ccc(NC(=O)c4cccc(C(F)(F)F)c4)cc3C(=O)N2C)O1	-0.3	-0.8	-3.2	0.7	-1.3	.	.
COC(=O)c1ccc(Cn2ccc3ccc(-c4ccc5ccn(C(=O)c6ccccc6C)c5c4)cc32)cc1	-1.8	-54.6	-71.8	-2.8	0.3	.	.
N#CC1=C(c2ccc(-c3ccccc3)cc2)COC1=O	1.9	-23.6	-30.4	-1.6	-3.2	.	.
SMILES	LEDGF integ inh	PLCg1 inh	PLCb3 inh	MBD2 DNA inh	UHRF1 MBD2 ctr	UHRF1 DNA bind	MBD2 confirm
Cc1ccccc1NC(=O)c1cccc2c1-c1ccccc1C2=O	-3.2	-2.4	3.0	9.9	-0.3	.	.
O=C(Cc1coc2cc3c(cc12)CCC3)OCc1cc(=O)n2c(n1)sc1ccccc12	5.5	-8.3	-12.4	16.3*	16.4	18.8	14.1*
NS(=O)(=O)c1ccc(N/N=C/c2ccccc2C(=O)O)c([N+](=O)[O-])c1	0.0	4.7	6.7	-13.5	-11.3	.	.
OCCCNCc1cccc2ccccc12	3.3	-1.7	0.1	14.9*	18.5	4.7	18.9*
Cc1ccccc1NC(=O)CNC(=O)c1ccc(C(F)(F)F)cc1	1.2	-3.0	-1.2	-2.6	0.0	.	.
CN(C)c1ccc(C=c2c3ccccc3n3c2cc(-c2ccccc2)[n+]3C)cc1	12.2	-77.3	-96.2	22.1*	40.5*	64.1*	56.2*
Cc1ccc2nc(C(C)(C)C)c(Cc3ccccc3C(F)(F)F)n2c1	0.2	-17.8	-17.2	14.9*	21.0*	8.1	6.5
Cn1cnnc1SCc1ccc(C(=O)O)cc1	1.4	-0.4	1.0	-3.1	8.0	.	.
N#Cc1ccc(CSc2nc3sc4c(c3c(=O)n2-c2ccc(Br)cc2)CCCC4)cc1	2.4	2.5	-5.2	3.8	2.5	.	.
CCCC(=O)Nc1ccc(C(=O)Nc2nnc(COC)s2)cc1	2.7	4.3	-1.7	4.1	0.3	.	.
CCOc1ccc(N(CC(=O)NC2CCCC2)C(=O)CCC(=O)Nc2ccccn2)cc1	0.6	1.4	0.8	-4.5	-0.4	.	.
O=[N+]([O-])c1cccc2[nH]c(CNc3nc(N4CCOCC4)nc4c3ncn4-c3ccsc3)nc12	-4.0	-0.5	0.5	-6.0	-3.9	.	.
COc1ccc(OC)c(NC(=O)C2CC(=O)N(c3ccccc3)C2)c1 (configuration not stated)	3.7	3.0	0.0	14.7*	11.6	11.2	2.2
O=C(Nc1nc(-c2ccc(-c3ccccc3)cc2)cs1)C1CCCO1 (configuration not stated)	2.5	-9.9	-17.6	1.4	0.4	.	.
COc1cccc(Cn2cc(COC(=O)N3CCCC3)nn2)c1	3.1	1.7	-3.9	1.9	1.9	.	.
CCOc1ccc(C2SCC(=O)N2c2c(C)n(C)n(-c3ccccc3)c2=O)cc1 (configuration not stated)	-4.7	4.2	2.5	16.0*	5.9	9.8	3.3

Screens (PubChem)
